Laboratory results as given in PubChem BioAssay (EPA / NIEHS).
“And” between values parts separate entries of the source, which are not always exact repeats. Equal entries are not always repeated. Some structures have more than one record in an assay (separate samples or runs), and their calls can disagree. The source made the active and inactive calls. How the source made its calls: active means hit-call score of the fitted dose curve at least 0.9, where 1 is the maximum; inactive means score below 0.9.

Legend:
[1] = read-out: C-C motif chemokine 2 (Homo sapiens) (UniProt P13500); assay: BSK_KF3CT_MCP1: BioMAP Diversity Plus: KF3CT Assay for Monocyte Chemoattractant Protein 1 (MCP1/CCL2) Biomarker Activity (AID 2283073); settings: primary human keratinocytes with fibroblasts; actives raise or lower the signal
In short: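 ELISA read-out of MCP-1, 24 h post-dose, in primary human skin keratinocytes co-cultured with fibroblasts. Parallel SRB staining monitors cytotoxicity; changes fitted both directions relative to DMSO.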

[2] = read-out: Matrix Metallopeptidase 9 (MMP9), MMP9 (gene 4318); assay: BSK_KF3CT_MMP9: BioMAP Diversity Plus: KF3CT Assay for Matrix Metallopeptidase 9 (MMP9) Biomarker Activity (AID 2283074); settings: primary human keratinocytes with fibroblasts; actives raise or lower the signal;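 on AC50: MMP9 protein level quantified by ELISA in the co-culture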
In short: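 Human keratinocyte/foreskin fibroblast co-culture; compound added; 24 h; MMP-9 by ELISA; bidirectional fit vs DMSO baseline.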

[3] = read-out: urokinase plasminogen activator (uPA), PLAU (gene 5328); assay: BSK_KF3CT_uPA: BioMAP Diversity Plus: KF3CT Assay for urokinase plasminogen activator (uPA) Biomarker Activity (AID 2283075); settings: primary human keratinocytes with fibroblasts; actives raise or lower the signal
In short: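 ELISA readout of uPA, analyzed for signal gain or loss relative to DMSO, from a human primary keratinocyte–foreskin fibroblast co-culture measured 24 h after chemical treatment.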

[4] = read-out: CD40, CD40 (gene 958); assay: BSK_LPS_CD40: BioMAP Diversity Plus: LPS Assay for CD40 Biomarker Activity (AID 2283076); settings: primary human HUVEC with PBMC; actives raise or lower the signal
In short: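 In the LPS system of human endothelial cells with peripheral blood mononuclear cells, CD40 levels were read by ELISA 24 h post-treatment. Signal changes in either direction were fitted against the DMSO baseline, with parallel SRB protein staining.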

[5] = read-out: E-selectin (Homo sapiens) (UniProt P16581); assay: BSK_LPS_Eselectin: BioMAP Diversity Plus: LPS Assay for Eselectin Biomarker Activity (AID 2283077); settings: primary human HUVEC with PBMC; actives raise or lower the signal
In short: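 E-selectin ELISA on LPS-stimulated endothelial cell/PBMC co-cultures, read 24 h post-treatment; gains and losses fitted against DMSO. Parallel SRB staining (0.1% SRB after 10% TCA fixation, 560 nm) flags overt cytotoxicity.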

[6] = read-out: Interleukin-8 (IL8), CXCL8 (gene 3576); assay: BSK_LPS_IL8: BioMAP Diversity Plus: LPS Assay for Interleukin-8 (IL8) Biomarker Activity (AID 2283078); settings: primary human HUVEC with PBMC; actives raise or lower the signal
In short: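 ELISA read-out of IL-8 after 24 h chemical treatment of LPS-activated endothelial/PBMC human primary co-cultures. Changes either up or down relative to DMSO; overt cytotoxicity checked by sulforhodamine B staining in parallel wells.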

[7] = BSK_LPS_SRB: Viability Assessment in the BioMAP Diversity Plus: LPS Assay (AID 2283079); settings: primary human HUVEC with PBMC;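 further: total protein by sulforhodamine B absorbance as a cytotoxicity measure; measured one day after compound addition; fitted in both directions against DMSO so loss or gain of signal counts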
In short: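 SRB viability endpoint: cells fixed with 10% TCA, stained with 0.1% SRB, read at 560 nm, 24 h post-dose. HUVEC/PBMC co-culture; signal change in either direction scored relative to DMSO.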

[8] = read-out: Interleukin-1 alpha (IL1a), IL1A (gene 3552); assay: BSK_LPS_IL1a: BioMAP Diversity Plus: LPS Assay for Interleukin-1 alpha (IL1a) Biomarker Activity (AID 2283080); settings: primary human HUVEC with PBMC; actives raise or lower the signal
In short: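 Readout is IL-1a level by ELISA, 24 h post-dose, fitted as gain or loss relative to DMSO. System: LPS-activated human primary co-culture of vascular endothelium and peripheral blood mononuclear cells, with parallel SRB total-protein cytotoxicity.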

[9] = read-out: Monocyte Chemoattractant Protein-1 (MCP1), CCL2 (gene 6347); assay: BSK_LPS_MCP1: BioMAP Diversity Plus: LPS Assay for Monocyte Chemoattractant Protein-1 (MCP1) Biomarker Activity (AID 2283081); settings: primary human HUVEC with PBMC; actives raise or lower the signal;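 on AC50: secreted MCP-1 protein quantified by ELISA in culture supernatant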
In short: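 Secreted MCP-1 read by ELISA at 24 h post-dosing in an LPS-activated co-culture of endothelial cells with peripheral blood mononuclear cells. Fits run in both directions, DMSO as baseline; parallel SRB staining tracks overt cytotoxicity.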

[10] = BSK_LPS_PGE2: BioMAP Diversity Plus: LPS Assay for Prostaglandin E2 (PGE2) Biomarker Activity (AID 2283082); settings: primary human HUVEC with PBMC; actives raise or lower the signal;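 on AC50: secreted prostaglandin E2 measured by ELISA in LPS-stimulated co-culture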
In short: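 LPS-activated HUVEC/PBMC co-culture; cmpd dosed, 24 h; PGE2 by ELISA; bidirectional fit vs DMSO; SRB (0.1%, TCA-fixed, 560 nm) in parallel plates for overt cytotox.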

[11] = read-out: Macrophage colony-stimulating factor (MCSF), CSF1 (gene 1435); assay: BSK_LPS_MCSF: BioMAP Diversity Plus: LPS Assay for Macrophage colony-stimulating factor (MCSF) Biomarker Activity (AID 2283083); settings: primary human HUVEC with PBMC; actives raise or lower the signal
In short: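 Bidirectional fitting against DMSO was applied to M-CSF levels read by ELISA at 24 h post-dose. The system pairs human umbilical vein endothelium with peripheral blood mononuclear cells; parallel SRB staining tracked cytotoxicity.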

[12] = read-out: Tissue Factor, F3 (gene 2152); assay: BSK_LPS_TissueFactor: BioMAP Diversity Plus: LPS Assay for Tissue Factor Biomarker Activity (AID 2283084); settings: primary human HUVEC with PBMC; actives raise or lower the signal
In short: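 Compound was added to an endothelial cell/PBMC co-culture, and after 24 h tissue factor (CD142) was read by ELISA. Gain or loss of signal was fitted against a DMSO baseline, and parallel SRB staining (560 nm) tracked overt cytotoxicity.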

[13] = read-out: Tumor necrosis factor (Homo sapiens) (UniProt P01375); assay: BSK_LPS_TNFa: BioMAP Diversity Plus: LPS Assay for Tumour Necrosis Factor alpha (TNFa) Biomarker Activity (AID 2283085); settings: primary human HUVEC with PBMC; actives raise or lower the signal
In short: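 Read-out is ELISA of TNFa in primary human endothelial cell–PBMC co-cultures at 24 h after compound. Activity in either direction was fitted against DMSO.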

[14] = read-out: Vascular cell adhesion molecule 1 (VCAM1), VCAM1 (gene 7412); assay: BSK_LPS_VCAM1: BioMAP Diversity Plus: LPS Assay for Vascular cell adhesion molecule 1 (VCAM1) Biomarker Activity (AID 2283086); settings: primary human HUVEC with PBMC; actives raise or lower the signal
In short: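 HUVEC + PBMC co-culture, LPS system; compound 24 h; VCAM-1 by ELISA; bidirectional fit vs DMSO control; parallel SRB (0.1%, TCA-fixed, 560 nm) for cytotoxicity.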

[15] = read-out: CD38, CD38 (gene 952); assay: BSK_SAg_CD38: BioMAP Diversity Plus: SAg Assay for CD38 Biomarker Activity (AID 2283087); settings: primary human HUVEC with PBMC; actives raise or lower the signal
In short: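 Human HUVEC plus PBMC co-culture stimulated with superantigen; CD38 measured by ELISA 24 h after chemical dosing. Fluorescence read-out, bidirectional fit against DMSO; cytotoxicity tracked in parallel by SRB and Alamar Blue.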

[16] = read-out: CD40, CD40 (gene 958); assay: BSK_SAg_CD40: BioMAP Diversity Plus: SAg Assay for CD40 Biomarker Activity (AID 2283088); settings: primary human HUVEC with PBMC; actives raise or lower the signal
In short: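 CD40 is measured by fluorescence ELISA in an endothelial/PBMC primary human co-culture at 24 h post-dose. Fitting is bidirectional, DMSO baseline. Parallel SRB staining (560 nm) flags cytotoxicity.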

[17] = read-out: CD69, CD69 (gene 969); assay: BSK_SAg_CD69: BioMAP Diversity Plus: SAg Assay for CD69 Biomarker Activity (AID 2283089); settings: primary human HUVEC with PBMC; actives raise or lower the signal;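 on AC50: cell surface CD69 protein quantified by ELISA with fluorescence detection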
In short: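 Primary human vascular co-culture (umbilical vein endothelium with peripheral blood mononuclear cells) exposed to test chemical for 24 h. CD69 levels quantified by fluorescence ELISA; DMSO served as negative control for bidirectional fitting.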

[18] = read-out: E-selectin (Homo sapiens) (UniProt P16581); assay: BSK_SAg_Eselectin: BioMAP Diversity Plus: SAg Assay for Eselectin Biomarker Activity (AID 2283091); settings: primary human HUVEC with PBMC; actives raise or lower the signal
In short: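 Cell-surface E-selectin is read by ELISA at 24 h in the SAg co-culture of HUVEC and PBMC. Curves are fitted in both directions relative to DMSO. Parallel SRB total-protein staining tracks overt toxicity.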

[19] = read-out: Monocyte Chemoattractant Protein-1 (MCP1), CCL2 (gene 6347); assay: BSK_SAg_MCP1: BioMAP Diversity Plus: SAg Assay for Monocyte Chemoattractant Protein-1 (MCP1) Biomarker Activity (AID 2283090); settings: primary human HUVEC with PBMC; actives raise or lower the signal
In short: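 MCP-1 levels in the endothelial–PBMC SAg co-culture were quantified by ELISA at 24 h post-dosing; both increases and decreases versus DMSO scored. Cytotoxicity monitored by SRB total protein in parallel cultures.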

Measured: AC50

Chain of E-selectin (Homo sapiens) (P16581 whole entry, looked up): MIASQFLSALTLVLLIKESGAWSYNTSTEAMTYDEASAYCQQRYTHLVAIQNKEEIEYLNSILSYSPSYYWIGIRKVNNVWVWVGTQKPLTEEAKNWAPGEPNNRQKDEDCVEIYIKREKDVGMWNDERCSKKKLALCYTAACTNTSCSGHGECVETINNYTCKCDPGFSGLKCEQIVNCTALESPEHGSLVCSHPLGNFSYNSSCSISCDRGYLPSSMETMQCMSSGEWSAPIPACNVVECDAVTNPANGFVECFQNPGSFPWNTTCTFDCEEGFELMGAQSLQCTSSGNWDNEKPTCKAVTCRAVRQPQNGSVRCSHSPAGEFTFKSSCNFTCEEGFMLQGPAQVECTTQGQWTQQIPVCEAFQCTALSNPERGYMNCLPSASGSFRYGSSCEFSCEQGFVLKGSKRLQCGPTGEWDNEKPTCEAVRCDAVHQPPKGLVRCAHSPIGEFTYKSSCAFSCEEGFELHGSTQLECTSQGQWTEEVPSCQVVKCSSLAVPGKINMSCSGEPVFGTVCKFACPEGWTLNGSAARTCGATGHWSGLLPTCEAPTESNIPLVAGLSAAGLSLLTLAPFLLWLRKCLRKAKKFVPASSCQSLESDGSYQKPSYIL
Chain of Tumor necrosis factor (Homo sapiens) (P01375 whole entry, looked up): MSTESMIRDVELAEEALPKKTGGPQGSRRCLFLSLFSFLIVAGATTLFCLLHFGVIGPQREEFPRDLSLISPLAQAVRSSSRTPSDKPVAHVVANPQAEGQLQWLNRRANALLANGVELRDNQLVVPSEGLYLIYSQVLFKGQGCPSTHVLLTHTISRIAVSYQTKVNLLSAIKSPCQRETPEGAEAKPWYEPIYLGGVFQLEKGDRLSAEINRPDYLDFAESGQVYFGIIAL

O=C(CC(=O)C(F)(F)C(F)(F)C(F)(F)F)c1cccs1
inactive: [1] | [3] | [4] | [5] | [6] | [8] | [10] | [11] | [12] | [13]
active: [2] 2.38 µM and 4.67 µM | [4] 22.9 µM | [7] 26.4 µM and 37.3 µM | [9] 30 µM and 40.4 µM | [11] 30 µM | [12] 10.4 µM | [13] 15.2 µM | [14] 45.7 µM and 46.4 µM | [15] 23.1 µM and 28.6 µM | [16] 17 µM and 16.2 µM | [17] 17.6 µM and 30 µM | [18] 30 µM and 43.1 µM

Oc1ccc(Cc2ccccc2O)cc1
active: [10] 1.77 µM and 3.97 µM
inactive: all other assays above
